Experiment [1] in a line: qHTS assay to test for compound auto fluorescence at 535 nm (green) in HEK293 cells (AID 720680).
A short description of experiment [2]: qHTS assay to test for compound auto fluorescence at 460 nm (blue) in HEK293 cell free culture (AID 720681). Further: potency means the concentration at half of the fitted maximal effect. In outline: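 Compounds were added to cell-free DMEM with 10% FBS and fluorescence read directly. The blue channel used 405 nm excitation and 460 nm emission, with triamterene as the reference fluorophore.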
Experiment [3] is described as follows: qHTS assay to test for compound auto fluorescence at 535 nm (green) in HEK293 cell free culture (AID 720682). The method, boiled down: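 Green-label autofluorescence (485 nm excitation, 535 nm emission) measured on compound added to cell-free culture medium (DMEM, 10% FBS). Output is expressed relative to fluorescein.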
A short description of experiment [4]: qHTS assay to test for compound auto fluorescence at 590 nm (red) in HEK293 cell free culture (AID 720683). The method, boiled down: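 Cell-free wells of DMEM with 10% FBS received compound, and intrinsic fluorescence was read at excitation/emission 540/590 nm. Values expressed as equivalence to Rose Bengal sodium.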
Experiment [5] can be described thus: qHTS assay to test for compound auto fluorescence at 590 nm (red) in HepG2 cell free culture (AID 720684). The method, boiled down: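 Compounds are added to culture medium (MEM, 10% FBS) lacking cells, then fluorescence is read at excitation 540 nm, emission 590 nm, with Rose Bengal sodium as the equivalency standard.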
The nature of experiment [6]: qHTS assay to test for compound auto fluorescence at 460 nm (blue) in HepG2 cell free culture (AID 720685). In outline:
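Compound (23 nL) or DMSO pinned into cell-free MEM with 10% FBS; blue fluorescence read at 405/460 nm excitation/emission, expressed as auto-fluorescence equivalency to triamterene.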

Experiment [7] in a line: qHTS assay to test for compound auto fluorescence at 535 nm (green) in HepG2 cell free culture (AID 720686).
Experiment [8] is described as follows: qHTS assay to test for compound auto fluorescence at 460 nm (blue) in HepG2 cells (AID 720687). In outline: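 HepG2 cells in MEM with 10% FBS, attached overnight at 37 C, were exposed to compound or DMSO for 1 hr at 37 C, 5% CO2. Blue fluorescence was read at 405/460 nm, with triamterene as reference fluorophore.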
Experiment [9] concerns the target Glucocorticoid receptor (Homo sapiens) (UniProt P04150). The experiment can be described thus: qHTS assay to identify small molecule agonists of the glucocorticoid receptor (GR) signaling pathway (AID 720691; active means well fitted activation curve with a large enough effect in the signal ratio in the repeat runs, not every such curve was filed as active; the % refers to the signal ratio). The method, boiled down: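 Reporter read-out: fluorescence intensity following 2 h room-temperature LiveBLAzer B/G FRET substrate loading. Prior step: GR-bla HeLa cells held 4 h, then treated 18 h at 37 C.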

The target is the same in experiment [10]. As to the kind of experiment: qHTS assay to identify small molecule antagonists of the glucocorticoid receptor (GR) signaling pathway (AID 720692; active means well fitted inhibition curve with a large enough effect in the signal ratio in the repeat runs, not every such curve was filed as active; the % refers to the signal ratio; further: potency means the concentration at half of the fitted maximal effect). The method, boiled down:
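Dexamethasone (5 nM final) stimulated a stably integrated GRE-beta-lactamase reporter in HeLa cells during 18 h co-incubation with compounds; signal was quantified as fluorescence intensity of B/G FRET substrate after 2 h.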

Results on 23 compounds are retold here after PubChem BioAssay (Tox21).

A number with no mark means an inactive call. Inconclusive results are not listed. The source made the active and inactive calls. Unless noted, the call rests on the fitted dose curve; in most records, active means well fitted curve in the direction sought with a large enough effect in the repeat runs; inconclusive means weak or mixed curves; inactive means flat fitted curve, though single readings scatter.
On the % scale 0 is the no-effect control and ±100 the full control effect.

Chain of Glucocorticoid receptor (Homo sapiens) (P04150 whole entry, looked up): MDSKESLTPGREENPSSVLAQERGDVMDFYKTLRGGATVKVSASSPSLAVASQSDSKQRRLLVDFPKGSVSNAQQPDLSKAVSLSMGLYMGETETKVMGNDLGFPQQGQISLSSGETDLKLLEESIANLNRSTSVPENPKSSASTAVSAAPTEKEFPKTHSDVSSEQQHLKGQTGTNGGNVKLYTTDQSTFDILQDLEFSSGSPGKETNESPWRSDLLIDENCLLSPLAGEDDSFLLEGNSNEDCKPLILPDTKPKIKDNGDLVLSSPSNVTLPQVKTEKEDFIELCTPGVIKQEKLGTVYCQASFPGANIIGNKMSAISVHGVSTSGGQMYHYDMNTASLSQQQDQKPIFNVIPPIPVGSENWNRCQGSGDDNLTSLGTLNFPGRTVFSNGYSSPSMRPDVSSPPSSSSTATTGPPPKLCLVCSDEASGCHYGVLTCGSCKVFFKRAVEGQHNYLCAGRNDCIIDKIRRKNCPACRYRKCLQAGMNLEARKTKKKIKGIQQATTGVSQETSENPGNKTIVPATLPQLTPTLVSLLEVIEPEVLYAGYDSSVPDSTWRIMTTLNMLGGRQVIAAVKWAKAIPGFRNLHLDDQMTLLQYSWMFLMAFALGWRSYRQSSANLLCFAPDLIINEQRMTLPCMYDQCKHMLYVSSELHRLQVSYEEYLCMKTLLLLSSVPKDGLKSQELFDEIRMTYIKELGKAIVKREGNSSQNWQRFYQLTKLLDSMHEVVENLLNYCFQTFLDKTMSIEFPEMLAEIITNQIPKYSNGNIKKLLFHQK

Take `SCCOCCOCCS`: the result in experiment [1], in [3], in experiment [4], in experiment [5], in [6] and in experiment [7] was inactive. Further, the call in [8] was inactive. For the same compound, the Potency entry in [2], in experiment [9] and in experiment [10] was “inactive” in each case.
On to `Cc1nc(C)c(C)nc1C`, for which the compound was classed as inactive in experiment [1], in experiment [3], in experiment [4], in [5], in experiment [6] and in [7]. Besides, in experiment [8], the compound was classed as inactive. Moreover, the Potency result in experiment [2], in [9] and in experiment [10] was “inactive” throughout.
Regarding `CCCCCCCCCCCCCCCCN`, the outcome in [1], in experiment [3], in experiment [4], in experiment [5], in experiment [6] and in experiment [7] was inactive. Moreover, the Potency entry in experiment [2] and in experiment [9] was “inactive” throughout.
Turning to `O=C(O)c1ccccc1[N+](=O)[O-]`, the call in [1], in experiment [3], in [4], in experiment [5], in [6] and in experiment [7] was inactive. In addition, the Potency result in experiment [2], in [9] and in experiment [10] was “inactive” in each case.
Regarding `COc1cc(C)c(Cc2cnc(N)nc2N)cc1OC`, the outcome in experiment [1], in experiment [3], in experiment [4], in [5], in [6] and in experiment [7] was inactive. Also, the Potency entry in experiment [2], in experiment [9] and in [10] was “inactive” each time.
`CC(C)Oc1ccccc1O`: the call in experiment [1], in [3], in experiment [4], in experiment [5], in experiment [6] and in [7] was inactive. Further, the Potency result in experiment [2], in [9] and in experiment [10] was “inactive” in each case.
`O=C(O)COCC(=O)O`: the outcome in experiment [1], in experiment [3], in experiment [4], in experiment [5], in experiment [6] and in experiment [7] was inactive. In [8], the call was inactive. Moreover, the Potency entry in experiment [2], in experiment [9] and in [10] was “inactive” in each case.
Take `CC(C(=O)O)c1ccc2c(c1)Cc1cccnc1O2` (stereo not given): the compound was classed as inactive in [1], in experiment [3], in experiment [4], in experiment [5], in experiment [6] and in experiment [7]. Also, the compound was called inactive in experiment [8]. The Potency result in experiment [2], in experiment [9] and in [10] was “inactive” throughout.
For `O=c1c2ccccc2oc2ccccc12`, the call in [1], in experiment [3], in experiment [4], in [5], in [6] and in [7] was inactive. The call in experiment [8] was inactive. Moreover, the Potency result in experiment [2], in experiment [9] and in experiment [10] was “inactive” in each case.
Turning to `CC(=O)c1cccnc1`, the result in experiment [1], in experiment [3], in experiment [4], in experiment [5], in experiment [6] and in [7] was inactive. In addition, the Potency result in experiment [2], in experiment [9] and in [10] was “inactive” in each case.
As to `Cc1c(Cl)cccc1[N+](=O)[O-]`, the call in experiment [1], in experiment [3], in experiment [4], in experiment [5], in experiment [6] and in [7] was inactive. Moreover, the Potency result in [2], in experiment [9] and in experiment [10] was “inactive” throughout.
For `CCN(CCCCOC(=O)c1ccc(OC)c(OC)c1)C(C)Cc1ccc(OC)cc1` (stereo not given), the fluorescence, % of fluorescein in experiment [1] is 0.0099% [at 18.6 µM]. The fluorescence, % of fluorescent control in experiment [2] is 0.0098% [at 18.6 µM]; in experiment [4], -0.0979% [at 18.6 µM]; in [6], 0.0055% [at 18.6 µM]. The activity change in [3] was 0.0553% [at 18.6 µM]. For the same compound, the fluorescence, % of Rose Bengal in experiment [5] was 0.006% [at 18.6 µM]. Moreover, the fluorescence, % of fluorescein control in experiment [7] is 0.0076% [at 18.6 µM]. Also, the Potency result in experiment [9] and in experiment [10] was “inactive” throughout.
Regarding `CC(C)(C)N`, the compound was called inactive in experiment [1], in experiment [3], in [4], in [5], in experiment [6] and in experiment [7]. Also, the call in [8] was inactive. The Potency result in experiment [2], in experiment [9] and in [10] was “inactive” throughout.
Take `Cc1ccc(S(=O)(=O)NC(=O)NC2CCCC2)cc1`: the result in [1], in experiment [3], in experiment [4], in experiment [5], in experiment [6] and in experiment [7] was inactive. In addition, the Potency result in [2], in experiment [9] and in experiment [10] was “inactive” throughout.
On to `CC[C@H](NC(C)C)[C@H](O)c1ccc(O)c2[nH]c(=O)ccc12`, for which the compound was called inactive in experiment [1], in experiment [3], in [4], in experiment [5], in experiment [6] and in [7]. The Potency in experiment [2] was 14.1 µM (active). Moreover, the Potency result in experiment [9] and in [10] was “inactive” throughout.
As to `Cc1cc(SC2=C(O)C[C@@](CCc3ccc(N)cc3)(C(C)C)OC2=O)c(C(C)(C)C)cc1CO`, the compound was classed as inactive in experiment [1], in experiment [3], in experiment [4], in experiment [5], in experiment [6] and in experiment [7]. Also, the outcome in experiment [8] was inactive. Besides, the Potency entry in experiment [2] is “inactive”. Also, the Potency in experiment [10] was 54.9 µM (active).
For `CCCC(=O)OCCC(C)C`, the compound was called inactive in [1], in [3], in experiment [4], in experiment [5], in experiment [6] and in experiment [7]. The compound was called inactive in experiment [8]. The Potency entry in experiment [2], in experiment [9] and in experiment [10] was “inactive” in each case.
As to `CNc1ccccc1`, the result in [1], in [3], in experiment [4], in experiment [5], in experiment [6] and in experiment [7] was inactive. For the same compound, the Potency result in [2] and in experiment [9] was “inactive” each time.
With `CC(C)(C)NCC(O)COc1ccc(NC(=O)NC2CCCCC2)cc1` (stereo not given), the compound was classed as inactive in [1], in experiment [3], in experiment [4], in experiment [5], in [6] and in experiment [7]. In addition, the result in [8] was inactive. Further, the Potency entry in [2], in [9] and in [10] was “inactive” throughout.
`CCCCCO`: the result in [1], in experiment [3], in [4], in [5], in [6] and in [7] was inactive. Moreover, the Potency entry in [2], in [9] and in [10] was “inactive” throughout.
Take `O=C(O)CNc1ccccc1`: the compound was called inactive in [1], in experiment [3], in experiment [4], in [5], in experiment [6] and in experiment [7]. Further, in experiment [8], the compound was classed as inactive. Besides, the Potency entry in experiment [2], in [9] and in [10] was “inactive” each time.
Take `CCCc1ccc(OC)cc1`: the result in experiment [1], in [3], in [4], in [5], in experiment [6] and in experiment [7] was inactive. Also, the Potency entry in experiment [2], in experiment [9] and in experiment [10] was “inactive” throughout.
Turning to `O=C(Cl)c1cc(Cl)cc(Cl)c1`, the result in experiment [1], in experiment [3], in experiment [4], in experiment [5], in experiment [6] and in experiment [7] was inactive. For the same compound, in [8], the result was inactive. In addition, the Potency entry in [2], in [9] and in experiment [10] was “inactive” each time.
